# High-throughput results as filed in PubChem.
# Shiga toxin inh: blocks Shiga toxin action in Vero cells | Vero cells, Shiga toxin protein synthesis inhibition reporter | inhibition, % at 38.7 µM | 9.2% of 290,000 active | AID 2315; in the data active means inhibition mostly above about 28%, no sharp cut-off; inactive means mostly below about 43%; further: 0% is about no effect
# CHX counter: counter-screen for Shiga toxin inhibitors: cycloheximide protein synthesis inhibition. cell reporter, cycloheximide protein synthesis inhibition counterscreen. max response, %. 12% of 300,000 active. AID 2314; in the data active means max response mostly above about 13%, no sharp cut-off; inactive means mostly below about 14%; further: read at 38.3 µM for the half of the compounds with a filed dose; 0% is about no effect
# HCV inhibitor: HCV inhibition; 3.4% of 340,000 active; Huh7.5.1 HCVcc-Cre infection, luciferase reporter, 44 h; Potency, µM (top dose mostly 41.8 µM), inactives show top-dose activity change, negative = inhibition, actives largely listed as inhibitors; AID 651820; further: potency means the concentration at half of the fitted maximal effect; on the % scale 0 is the no-effect control and ±100 the full control effect
#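 1,000 cells/well; 4 h culture; + compound; + HCVcc-Cre (~0.5 moi); 44 h; luciferase substrate, RT 15 min; read 15 sec.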
# Pf growth 48h: P. falciparum growth inhibition at 48 hours (one generation); P. falciparum luciferase growth in erythrocytes, 48 h; Potency, µM (doses to about 28.7 µM), without a hit: at the top dose activity change, negative = inhibition, most hits filed as inhibitors; 5.9% of 310,000 active; AID 504832; further: potency means the concentration at half of the fitted maximal effect; on the % scale 0 is the no-effect control and ±100 the full control effect
#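 Erythrocytes infected with P. falciparum carrying an integrated firefly luciferase reporter (2% hematocrit, 0.1% parasitemia final) were exposed to compounds in RPMI 1640 with 0.5% Albumax at 37 C, 5% CO2. Growth inhibition was scored as reduced luminescence.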
# Pf growth 96h: P. falciparum growth inhibition at 96 hours. AID 504834. 6.9% of 320,000 active. P. falciparum luciferase reporter growth, 96 h. Potency, µM (series often up to 28.7 µM), inactives show at the highest dose activity change, negative = inhibition, hits mostly inhibitors; further: potency means the concentration at half of the fitted maximal effect; on the % scale 0 is the no-effect control and ±100 the full control effect
#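 Two parasite generations (96 h, 37 C, 5% CO2) of compound exposure in infected erythrocytes (0.05% parasitemia, 2% hematocrit). Luciferase-reporter P. falciparum; decreased luminescence indicates inhibited growth, aimed at apicoplast-acting delayed death.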
# AMA1 RON2 block: inhibitors of Plasmodium falciparum AMA1-RON2 interaction. AlphaScreen AMA1-biotinylated RON2 peptide binding. Potency, µM (highest dose often 58.2 µM), without a hit: top-dose activity change, negative = inhibition, most hits filed as inhibitors. 0.2% of 360,000 active. AID 720542;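 further: potency means the concentration at half of the fitted maximal effect; 0% = vehicle wells and -100% = peptide control; nearly all actives have a fitted effect of over 45% in size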
#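 AMA1 (3D7) with his tag at 25 nM final met compounds first, then biotinylated RON2 peptide at 25 nM; detection used donor plus acceptor beads, 10 µg/mL apiece, read by AlphaScreen after 30 min at room temperature.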
# The depositor's hits bear a star; u = inconclusive; x = no result shown; + = active, no number; [ ] = another dose, or the depositor's remark. Compounds with a hit are over-represented: about 21% of the library has one in this group of screens. Unless noted, the call rests on the fitted dose curve; in most records, active means well fitted curve in the direction sought with a large enough effect; inconclusive means small, poorly fitted or top-dose-only effect, or another doubt; inactive means no such curve, though single readings can be large; an effect the other way counts as inactive or inconclusive.
SMILES,Shiga toxin inh,CHX counter,HCV inhibitor,Pf growth 48h,Pf growth 96h,AMA1 RON2 block
O=C1CCCc2cc(S(=O)(=O)N3CCC(C(=O)NCc4ccccc4)CC3)ccc2N1,-5.7,0.6,3.7%,u,19.1%,4.8%
CCC(C(=O)Nc1ccc2c(c1)OCCO2)n1c(=O)[nH]c2ccccc2c1=O (stereo unspecified),88.3*,73.4*,9.3%,57.0%,114.3%,0.0%
O=S(=O)(c1ccc(SCCOc2ccc(Cl)cc2)nc1)N1CCCC1,x,x,u,13.1µM*,u,34.3%
COc1ccc(CC(=O)N/N=C(\C)c2cccnc2)cc1,1.7,1.2,7.4%,12.2%,11.0%,8.8%
CC1CCN(S(=O)(=O)c2cc(F)ccc2CN2C(=O)c3cccnc3C2=O)CC1,-6.7,-3.7,5.6%,2.3%,33.6%,7.6%
NC(=O)CSc1nc(-c2ccccc2Cl)ns1,18.6*,44.8*,-12.7%,128.9%,-0.8%,2.3%
COC(=O)[C@]12CCCCC=C1N(CCC1=CCCCC1)C(=O)[C@H](CC(=O)N1CCOCC1)C2,x,x,x,x,x,1.9%
COc1ccc(Cc2nnc(SCc3c(C)noc3C)n2C2CCCCC2)cc1OC,51.0*,12.6,-10.3%,9.28µM*,u,13.5%
C=CCNC(=S)N1CCN(C2CCCCC2)CC1,-4.4,-1.2,14.0%,u,30.3%,5.0%
O=C(Nc1ccccc1N1CCCCC1)c1ncoc1-c1cccc(F)c1,-6.9,-3.1,u,u,u,-3.9%
CC(OC(=O)C1CCN(c2ccc(C(F)(F)F)cn2)CC1)C(=O)Nc1ccc(S(N)(=O)=O)cc1 (stereo unspecified),-4.0,13.5,x,u,13.1µM*,7.9%
Cc1cccc2cc3c(nc12)-c1ccccc1C3=O,42.6*,17.3*,-14.1%,-15.9%[0.00184 µM],0.0%,22.6%
CSc1nc(N)nc2c1ncn2Cc1ccccc1,x,x,6.9%,x,x,-1.6%
C#CCOCCOCCOCCNc1nc(N2CCOCC2)nc(N2CCN(C(=O)CCCCCCCCCCNC(=O)[C@H](CO)n3cc(CCCCCN)nn3)CC2)n1,x,x,0.8%,0.329µM*,0.828µM*,-1.8%
CCOC(=O)C1CCCN(C(=O)c2cccc(N3C(=O)c4ccccc4C3=O)c2)C1 (stereo unspecified),x,x,-4.7%,u,-12.1%,1.2%
CCCCn1c(-c2ccco2)nc2oc3ccccc3c(=O)c2c1=O,-2.0,-0.4,6.6%,u,9.28µM*,-5.5%
Cc1ccc(CSCC(=O)N(C)CC(=O)Nc2ccccc2Cl)cc1,x,x,17.8%,u,-24.6%,-5.7%
Cc1cc(C)cc(NC(=O)CCN2CCCC2)c1,-11.3,-4.8,u,15.8%,u,-3.2%
CS(=O)(=O)N1CCC(C(=O)Nc2cc(Cl)c(Cl)cc2Cl)CC1,-20.2,4.9,11.7%,-9.1%,2.08µM*,-1.7%
O=C(COc1coc(CN2CCCc3ccccc32)cc1=O)Nc1ccccc1,x,x,u,u,u,9.1%
CCOC(=O)c1sc(-c2ccc(Cl)cc2Cl)nc1O,3.6,0.4,9.8%,-3.6%,-4.7%,0.8%
COc1ccc(/C(C)=N/NC(=O)CNC(=O)C(c2ccccc2)c2ccccc2)c(OC)c1,-13.0,-1.5,u,-9.0%,-17.5%,33.5%
COc1cc(/C=N/NC(=O)c2cccnc2)ccc1OCC(=O)Nc1c(C)cc(C)cc1C,-4.8,-6.3,-4.4%,-11.1%,0.6%,-25.3%
Cn1c(-c2ccccc2O)cc2ccccc21,32.7,5.5,-9.2%,3.7µM*,5.22µM*,-11.3%
CSc1ccc(CN(C)C(=O)CCNS(=O)(=O)c2ccc(C)c(C)c2)cc1,x,x,-26.6%,3.7µM*,u,-4.9%
SMILES,Shiga toxin inh,CHX counter,HCV inhibitor,Pf growth 48h,Pf growth 96h,AMA1 RON2 block
CC1=C(C(=O)N(C(C)C)C(C)C)CC(CC(=O)NCc2cccc3ccccc23)C(=O)N1CCC1=CCCCC1 (stereo unspecified),x,x,x,x,x,-5.5%
CN(CC(=O)Nc1sccc1C(N)=O)S(=O)(=O)c1ccc(Cl)cc1,x,x,u,x,x,-10.7%
COc1ccc(NC(=O)c2cccs2)cc1,78.1*,40.6*,-5.3%,332.6%,u,15.5%
COC1OC(CO)C(OC2OC(C(=O)O)C(OC3OC(COS(=O)(=O)O)C(OC4OC(C(=O)O)C(OC5OC(CO)C(OC6OC(C(=O)O)C(OC7OC(COS(=O)(=O)O)C(OC8OC(C(=O)O)=C[C@H](O)C8OS(=O)(=O)O)C(O)C7NC(C)=O)[C@@H](O)C6O)C(O)C5NC(C)=O)[C@@H](O)C4O)C(O)C3NC(C)=O)[C@@H](O)C2O)C(O)C1NC(C)=O (stereo partly specified),x,x,x,12µM*,7.57µM*,x
CC(=O)c1ccc(N2CCN(c3ccc(S(=O)(=O)NCCCN(C)C)cc3[N+](=O)[O-])CC2)cc1,20.2,-0.3,11.2µM*,u,13.1µM*,-7.1%
CC1CCN(Cc2nnnn2CCCC(=O)NCCc2cnn(C)c2)CC1,-3.4,-2.3,8.6%,6.7%,u,1.5%
O=C(O)c1cc(-c2ccccn2)n[nH]1,-1.3,-3.0,8.4%,1.1%,u,35.9%
COc1ccc(C(=O)N2CCCCCC2)cc1OC1CCN(C(C)=O)CC1,-2.5,5.4,x,37.4%,10.4µM*,10.4%
CCn1c(=O)cc(SCC(=O)Nc2cccnc2)c2ccccc21,-2.8,-1.2,u,14.0%,11.7µM*,-1.3%
COc1ccc(C2/C(=C(/O)c3ccc(Br)cc3)C(=O)C(=O)N2C)cc1OC (stereo unspecified),-7.3,-1.1,15.5%,18.5%,u,-4.6%
CC(=O)NC(c1ccco1)c1cc(F)c2cccnc2c1O (stereo unspecified),x,x,x,4.15µM*,u,x
Cc1ccc(OCc2nnc(-c3ccc(Cl)cc3)o2)cc1,x,x,11.4%,x,x,33.9%
O=C(NCC(c1ccco1)N1CCCCC1)c1ccc(OCc2ccccc2)cc1 (stereo unspecified),-4.2,0.7,-23.5%,u,u,-5.5%
CC(=O)c1sc(N/N=C/c2cccc(O)c2)nc1C,49.8*,39.6*,-23.8%,151.4%,162.0%,28.1%
N#C/C(=C\c1ccccc1)c1ccccn1,91.2*,31.3*,9.2%,47.7%,60.4%,16.9%
CC1CCCCC1NC(=O)COC(=O)c1c2c(nc3ccccc13)/C(=C/c1ccco1)CC2 (stereo unspecified),-13.1,9.7,u,-44.8%,14.7µM*,u
CCOc1ccc(Cl)cc1C1=CC(=O)C[C@H](c2ccc(OC)cc2)C1,x,x,8.91µM*,u,u,-0.8%
